Screening data as filed in PubChem.
CYP2C9 inhib = blocks human cytochrome P450 2C9. CYP2C9 Supersomes, luciferin-H conversion, luminescence. inhibition, % at 5 µM. hit rate 20% among 96,000. AID 777;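 active = blocking of liver enzyme CYP2C9 beyond about 50% at 5 µM, limit read from the data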
CYP2C19 inhib = inhibitors of human CYP2C19; P33261; CYP2C19 Supersomes, luciferin-H EGE luminescence, 30 min; inhibition, % at 5 µM; hit rate 21% among 96,000; AID 778;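 active = CYP2C19 inhibition above a set limit at 5 µM in the primary screen, cut at about 50% in these data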
CYP2C9 act = increases human cytochrome P450 2C9 activity; P11712; recombinant CYP2C9, luciferin-H conversion, luminescence; active compounds read high; factor 1 = untreated enzyme, 0 = blocked; activation factor at 5 µM; hit rate 1.4% among 96,000; AID 1024;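 active = activation factor of 2 or more for CYP2C9 at a 5 µM dose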
PTK2B oligo ant = blocks oligomerization of human Pyk2 in cells; Q293 cells, Pyk2 FERM NanoBiT luminescence; active compounds read low; z-score (the deposit names both 25 µM and 10 µM); hit rate 0.83% among 99,000;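 active = Z-score of -3 or lower, scaled per plate to the spread of control and sample wells; inactive = z-score above -3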;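 also: negative z-score means lost luminescence so less FERM oligomerization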
CYP2C19 activ = cytochrome P450 2C19 (human) activation. recombinant CYP2C19, luciferin-H EGE luminescence; active compounds read high; 0 = fully inhibited enzyme, 1 = untreated enzyme. activation factor at 5 µM. 96,000 tested, under 10 active;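 active = activation factor of at least 2 at 5 µM in the primary screen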
Numbers stand for hits; n = inactive; x = not tested or not shown. Most compounds without a hit are left out; they make up all but 28% or so of the library.

SMILES	CYP2C9 inhib	CYP2C19 inhib	CYP2C9 act	PTK2B oligo ant	CYP2C19 activ
N/C(=N\O)c1ccc(NC(=O)c2ccc(Br)o2)cc1	n	n	n	n	n
Cc1ccc(/C(O)=C2\C(=O)C(=O)N(c3cc(C)on3)C2c2cccc(Br)c2)cc1 (stereo not drawn)	n	n	n	n	n
CCCC1(C(=O)OCC)NC(c2ccc(N(C)C)cc2)C2C(=O)N(c3ccccc3)C(=O)C21 (stereo not drawn)	x	x	x	n	x
O=C(CSc1oc(-c2ccc(F)cc2)nc1S(=O)(=O)c1ccccc1)NCC1CCCO1 (stereo not drawn)	x	x	x	n	x
C=CCSc1n[nH]c2nc3c(c(=O)n12)C1(CCCC1)Cc1ccccc1-3	n	n	n	n	n
Cc1cc(C)n(C(=O)c2cc3ccccc3c(=O)o2)n1	n	n	n	n	n
Cc1ccnc2nc(C(=O)OCCOc3cccc(Br)c3)nn12	n	n	n	n	n
COC(=O)CCC(=O)Nc1cccc2ccccc12	n	n	n	n	n
COC(=O)c1ccc(OCC(=O)c2ccccc2)cc1	n	74.9	n	n	n
Cc1[nH]n(-c2ccc(F)cc2)c(=O)c1C=Nc1ccc(S(=O)(=O)N(C)C)cc1	x	x	x	n	x
Cc1nn(Cc2ccc(C(=O)NC3CCCCC3)o2)c(C)c1Br	50	76	n	n	n
C=CCn1c(C)cc(C(=O)CSc2ccc(NC(C)=O)cc2)c1C	n	91	n	n	n
CCN(CC)c1ccc(NC(=O)CN2CCN(c3ccccc3F)CC2)cc1	n	55.2	n	n	n
Cc1cc(NC(=O)CSc2cn(CCNC(=O)c3ccc(F)cc3)c3ccccc23)no1	75	64	n	n	n
COc1ccccc1C1/C(=C(/O)c2ccccc2)C(=O)C(=O)N1CC(C)C (stereo not drawn)	59	n	n	n	n
CC#CCCCC(=O)Nc1ccccc1C(=O)O	n	n	n	n	n
CS(=O)(=O)N(CC(=O)N1CCC(C(N)=O)CC1)C1CCCCC1	n	n	n	n	n
O=S(=O)(NC12CC3CC(CC(C3)C1)C2)c1ccc(F)cc1	83.4	88.2	n	n	n
O=S(=O)(Cc1cc(Cl)nc(-c2ccccc2)n1)c1ccccc1	n	92	n	n	n
Cc1ccc(C(C(=O)NCc2ccco2)N(C(=O)CNC(=O)c2cccs2)c2ccc(C)cc2)cc1 (stereo not drawn)	n	n	n	n	n
CCOC(=O)C(=O)c1csc(NC(=O)COc2ccc(N(C)S(=O)(=O)c3ccc(F)cc3)cc2)n1	59	57	n	n	n
Cc1ccccc1NS(=O)(=O)c1ccc(OCC(=O)N2CCCCC2)cc1	n	n	n	n	n
O=C(COc1ccccc1)NCCc1cn2ccsc2n1	n	84.0	n	x	n
O=C(COC(=O)c1cnccn1)c1ccc(Br)cc1	n	n	n	n	n
CCn1c(=O)n(CC)c2cc(S(=O)(=O)Nc3cc(C)cc(C)c3C#N)ccc21	80	62	n	n	n
SMILES	CYP2C9 inhib	CYP2C19 inhib	CYP2C9 act	PTK2B oligo ant	CYP2C19 activ
CCOc1ccc2nc(SCC(=O)c3ccc(C)s3)sc2c1	n	51	n	n	n
O=C(OCc1ccc(Cl)c(Cl)c1)c1cnccn1	n	60.9	n	n	n
Fc1cccc(-c2cc3nc4c(c(N5CCOCC5)n3n2)CCCC4)c1	93.5	62.9	n	-3.2	n
Cc1cc2c(cc1C)CSC(c1c(O)ccc3ccccc13)SC2	99	81	n	n	n
Cc1ccc(CSc2nncn2-c2ccccn2)cc1	x	x	x	n	x
O=C1Nc2ccccc2C1(O)Cc1ccncc1 (stereo not drawn)	n	n	n	n	n
O=C(CN1C(=O)CCSc2ccccc21)Nc1ccc(F)cc1	80	95	n	n	n
CS(=O)(=O)N(CC(=O)Nc1cccnc1)c1ccc2c(c1)OCO2	n	58	n	n	n
CCCC1COC(Cn2cncn2)(c2ccc(C)cc2)O1 (stereo not drawn)	n	58	n	n	n
CCC(C)[C@H](N)c1nnc(SCC(=O)c2ccc(Cl)cc2)o1 (stereo partly drawn)	70.9	99.7	n	n	n
COc1ccc(/C=N/NC(=O)CCc2c(C)n[nH]c2C)cc1O	64	n	n	n	n
